The values that follow come from PubChem BioAssay (NCATS).

Records with an inconclusive call do not appear. A call without a number means that no potency is given here. Active and inactive are the calls of the source. Calls come from the whole dose curve.

Sequence of Vitamin D3 receptor (Homo sapiens) (P11473 whole entry, looked up): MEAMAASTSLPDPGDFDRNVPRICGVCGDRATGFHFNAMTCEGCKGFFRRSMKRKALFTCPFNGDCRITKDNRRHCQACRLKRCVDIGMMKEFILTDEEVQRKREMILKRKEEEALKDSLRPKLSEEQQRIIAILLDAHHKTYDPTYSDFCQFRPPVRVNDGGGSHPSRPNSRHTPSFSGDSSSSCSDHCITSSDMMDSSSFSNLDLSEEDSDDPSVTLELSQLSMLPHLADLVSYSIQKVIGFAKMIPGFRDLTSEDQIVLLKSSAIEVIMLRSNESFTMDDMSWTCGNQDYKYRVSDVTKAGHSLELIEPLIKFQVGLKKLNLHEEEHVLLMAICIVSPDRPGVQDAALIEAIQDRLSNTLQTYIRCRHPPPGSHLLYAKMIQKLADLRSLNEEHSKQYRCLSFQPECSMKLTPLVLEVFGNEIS

This assay addresses Vitamin D3 receptor (Homo sapiens) (UniProt P11473). Put plainly: qHTS assay for small molecule antagonists of vitamin D receptor signaling (AID 588541).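 Note: receptor activated by calcitriol during compound treatment.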 The following applies: HEK293T VDR-UAS-bla, beta-lactamase ratio, antagonist mode; series mostly up to 76.7 µM. The text has this: NIH Chemical Genomics Center [NCGC]
U.S. Environmental Protection Agency [EPA]
National Institutes of Environmental Health Sciences [NIEHS]
National Toxicology Program [NTP]
The Vitamin D receptor (VDR) is a member of nuclear hormone receptor superfamily and it plays a critical role in calcium homeostasis and bone metabolism. It plays a role in inducing cell differentiation, inhibiting cell growth and in thrombogenicity. So, VDR that mediates these effects represents a pharmacological target in prevention and treatment of hyperproliferative malignancies, such as cancer and psoriasis, cardiovascular, immunological, inflammatory and renal diseases etc.
NCGC Assay Protocol Summary
Using a beta-lactamase reporter-gene under control of Vitamin D receptor (VDR) response element, a cell-based assay [GeneBLAzer (VDR -UAS-bla assay developed by Invitrogen] was used to measure VDR ligands signaling. GeneBLAzer VDR -UAS-bla HEK293T cells were used with assay medium containing 2% charcoal-stripped FBS. The assay was performed in clear bottom black Greiner 1536-well plates. Library compounds were measured for their ability to inhibit the reporter gene activity. Compounds were screened in a titration series in 1536-well format. The fluorescence intensity (405 nm excitation, 460/530 nm emission) was measured using an EnVision plate reader. Data was normalized relative to 1-alpha,25-Dihydroxy vitaminD3 control (50 nM, 100%) and DMSO only wells (basal, 0%). Concentration-response titration points for each compound were fitted to the Hill equation yielding concentrations of half-maximal inhibition (IC50) and maximal response (efficacy) values.
qHTS protocol for VDR beta-lactamase assay in antagonist mode
[Step] [Parameter] [Value] [Description]
1. Reagent; 5 uL; 2000 cells/well
2. Incubation; 37 C for 5 hrs
4. Controls (DMSO); 23 nL,
5. Agonist (Stimulator); 1uL; 1-alpha,25-Dihydroxy vitaminD3 at 50 nM and 3 nM final concentrations
6. Incubation; 37 C for 16 hrs
7. Detection reagent; 1 uL of CCF4-dye
8. Incubation; RT for 2 hrs
9. Detection; Fluorescence; Envision plate reader
On the technique in general: Quantitative high-throughput screening tests each substance at several concentrations.
As to `Cc1c(Cl)cccc1Cl`, the Potency result is “inactive”.

As to `CCOC(=O)CCCCCCCCC(=O)OCC`, the Potency result is “inactive”.

On to `COC(=O)c1cccc(C(=O)OC)c1`, for which the Potency entry was “inactive”.

Consider `CCCCCCCCCC(C)=O`, for which the Potency entry is “inactive”.

For the compound `Oc1ccc(C(c2ccc(O)cc2)C(Cl)(Cl)Cl)cc1`, the Potency result is “inactive”.

Take `COC(=O)C1CCC(C(=O)OC)CC1` (stereo not given): the Potency entry is “inactive”.

For the compound `C=Cc1ccc(P(c2ccccc2)c2ccccc2)cc1`, the Potency entry is “inactive”.

Regarding `O=C(OCC1CCC2OC2C1)C1CCC2OC2C1` (stereo not given), the Potency entry was “inactive”.

For the compound `CCCCCCCCCCCO`, the Potency entry was “inactive”.

With `CC(C)(C)c1ccc(C(=O)O)cc1`, the Potency entry is “inactive”.

As for `CCCCCCCCCCCCCCC(=O)OC`, the Potency entry is “inactive”.

As for `CNc1nc(=O)n(C2CCCCC2)c(=O)n1C`, the Potency result was “inactive”.

For the compound `O=S(c1ccc(Cl)cc1)c1cc(Cl)c(Cl)cc1Cl` (stereo not given), the Potency result is “inactive”.

Regarding `c1ccc(-c2ccc(-c3ccccc3)cc2)cc1`, the Potency result is “inactive”.

Turning to `CCCCCC1CCC(=O)O1` (stereo not given), the Potency result is “inactive”.

For the compound `CCC(O)OCCCOC` (stereo not given), the Potency entry is “inactive”.

For the compound `C[C@]12CCC(=O)C=C1CC[C@@H]1[C@@H]2[C@@H](O)C[C@]2(C=O)[C@@H](C(=O)CO)CC[C@@H]12`, the Potency entry was “inactive”.

For the compound `Cn1c(=O)[nH]c(=O)n(C2CCCCC2)c1=O`, the Potency result is “inactive”.

With `CCSC(=O)N(CC(C)C)CC(C)C`, the Potency entry is “inactive”.

For the compound `CC(=O)c1c(C)c([N+](=O)[O-])c(C(C)(C)C)c([N+](=O)[O-])c1C`, the Potency entry was “inactive”.

Take `CN=C(N)NCC1CCOC1` (stereo not given): the Potency entry was “inactive”.

`C=CC(=O)OCCOc1ccccc1`: the Potency result is “inactive”.

With `CC1=CC(=O)CC(C)(C)C1`, the Potency entry was “inactive”.

As for `CN(C)c1nc(=O)n(C2CCC(O)CC2)c(=O)n1C` (stereo not given), the Potency entry was “inactive”.

`CCCCCCC(O)CCCCCCCCCCC(=O)O` (stereo not given): the Potency entry was “inactive”.

In the case of `COC(=O)CSc1cc(N=c2sc(=O)n3n2CCCC3)c(F)cc1Cl`, the Potency entry is “inactive”.

Regarding `C[Si]1(C)O[Si](C)(C)O[Si](C)(C)O[Si](C)(C)O1`, the Potency result was “inactive”.

As to `CO[Si](CCCNCCN)(OC)OC`, the Potency entry was “inactive”.

As for `C1=C/CC/C=C/CC/C=C/CC/1`, the Potency result was “inactive”.

In the case of `O=c1n(CCO)c(=O)n(CCO)c(=O)n1CCO`, the Potency result was “inactive”.

Regarding `CCNc1nc(N)nc(Cl)n1`, the Potency entry is “inactive”.

Turning to `Cc1ccc(N)c(S(=O)(=O)O)c1`, the Potency entry was “inactive”.

For the compound `COC(=O)c1ccccc1C(=O)O`, the Potency entry is “inactive”.

Regarding `OCC(CO)(CO)COCC(CO)(CO)CO`, the Potency entry was “inactive”.

As for `COC(=O)c1ccc(I)cc1S(=O)(=O)NC(=O)Nc1nc(C)nc(OC)n1`, the Potency entry was “inactive”.

As for `OCc1cccc(Oc2ccccc2)c1`, the Potency result was “inactive”.

With `O=[N+]([O-])c1ccc(O)cc1C(F)(F)F`, the Potency entry was “inactive”.

On to `O=S(=O)(O)c1ccc(N=Nc2c(O)ccc3cc(S(=O)(=O)O)ccc23)cc1`, for which the Potency result was “inactive”.

For the compound `C=CC(=O)OCC(C)OCC(C)OCC(C)OC(=O)C=C` (stereo not given), the Potency result is “inactive”.

With `O=S(=O)(O)c1cc(S(=O)(=O)O)c2c(N=Nc3ccccc3)c(O)ccc2c1`, the Potency entry was “inactive”.
